Screens as filed in PubChem.
IMPase Li cell = membrane-permeable IMPase blocker, potentiated with lithium; 210,000 tested, 0.35% active; Potency, µM (titrated, usually from 59.4 µM), hits mostly inhibitors; AID 1457; CHO-M1 cells, IP1 TR-FRET (IP-One), carbachol + lithium; active means well fitted inhibition curve with a large enough effect; inconclusive means small, poorly fitted or top-dose-only effect; inactive means no such curve, though single readings can be large or run the other way;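 further: IP1 builds up when IMPase is blocked and the TR-FRET signal falls; nearly all actives have a fitted effect of over 50% in size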
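Concentration–response in CHO-M1 cells, lithium-potentiated; 30 min at 37C. IP1 detected by competitive TR-FRET after 10 min lysis at RT. Hill-fitted AC50.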
ALDH1A1 inh = inhibitors of human aldehyde dehydrogenase 1A1 | Purified ALDH1A1, NADH fluorescence, propionaldehyde substrate | Potency, µM (top dose mostly 75.3 µM), hits mostly inhibitors | 220,000 tested, 7.3% active | AID 1030
HPGD inh = inhibitors of human 15-hydroxyprostaglandin dehydrogenase (HPGD); P15428; purified HPGD, NADH fluorescence kinetic, PGE2 substrate; Potency, µM, most hits filed as inhibitors; 150,000 tested, 4.3% active; AID 894
Target sequence (P15428 whole entry, looked up): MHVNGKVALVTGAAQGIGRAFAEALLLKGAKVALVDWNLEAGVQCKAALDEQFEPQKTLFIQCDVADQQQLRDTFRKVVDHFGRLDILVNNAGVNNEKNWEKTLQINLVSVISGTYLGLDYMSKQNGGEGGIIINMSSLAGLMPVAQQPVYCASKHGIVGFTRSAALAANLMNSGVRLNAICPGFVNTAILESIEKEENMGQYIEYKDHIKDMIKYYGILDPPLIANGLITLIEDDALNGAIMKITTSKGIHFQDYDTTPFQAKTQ
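NADH formation kinetics: reaction with 30 uM PGE2 and 1 mM NAD+ (final), 20 nM enzyme, Tris-HCl pH 8 with Tween 20, after 15 min compound preincubation at room temperature. Fluorescence change, last versus first of five reads.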
PNC inhibitor = inhibitors of perinucleolar compartment assembly; activity change (PNC), negative = inhibition, % at 10 µM; 140,000 tested, 3.1% active; PC3M PTB-GFP, PNC prevalence imaging, 16 h; active compounds read low;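 active means readout at or below -70, meaning at least 70% loss of cells showing the perinucleolar compartment, a nuclear body marking cancer cells; inconclusive means readout between -30 and a set limit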
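PC3M cells stably expressing PTB-GFP, 750–1000 cells/well, treated 16 h at 37 °C with compound (23 nl of library stock), in duplicate. After paraformaldehyde fixation and Hoechst stain, imaged at 20x; PNC prevalence scored by image analysis.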
IMPase inh = cell-permeable inhibitors of inositol monophosphatase (IMPase); P97697; CHO-M1 cells, IP1 accumulation, HTRF TR-FRET ratio; inhibition (IP1 accumulation), % at 46.1 µM; 120,000 tested, under 10 active; AID 901; active means well fitted curve in the direction sought with a large enough effect in the signal ratio, not every such curve was filed as active; inconclusive means small, poorly fitted or top-dose-only effect, or a change in a side signal; inactive means no such curve, though single readings can be large or run the other way; the % refers to the signal ratio;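 further: cells stimulated with carbachol in lithium chloride buffer; higher means more IMPase inhibition seen as more IP1 and lower FRET ratio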
Target sequence (P97697 whole entry, looked up): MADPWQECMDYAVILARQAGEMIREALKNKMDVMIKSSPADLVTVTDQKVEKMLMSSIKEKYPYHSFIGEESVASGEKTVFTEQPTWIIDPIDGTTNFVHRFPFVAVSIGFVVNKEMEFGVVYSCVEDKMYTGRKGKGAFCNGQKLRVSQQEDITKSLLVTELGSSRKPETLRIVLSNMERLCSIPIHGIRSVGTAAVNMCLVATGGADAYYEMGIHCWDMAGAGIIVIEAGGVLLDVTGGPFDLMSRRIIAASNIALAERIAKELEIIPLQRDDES
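Seeded CHO-M1 cells were dosed with compound at up to 46 uM, stimulated with carbachol for 30 min, then lysed in IP-One detection reagents. Higher IP1 lowers the TR-FRET signal.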
Large screens that a line does not name were inactive. Hits are enriched below; roughly 11% of the tested compounds scored in any of these assays. Unless noted, the call rests on the fitted dose curve; in most records, active means well fitted inhibition curve with a large enough effect (not every such curve was filed as active); inconclusive means small, poorly fitted or top-dose-only effect, or another doubt; inactive means no such curve, though single readings can be large or run the other way.

NC(=O)C1c2ccccc2CSc2ccccc21 (configuration not stated)	ALDH1A1 inh inconclusive
NC(=S)n1[nH]c(-c2ccc([N+](=O)[O-])cc2)c(N=Nc2ccccc2[N+](=O)[O-])c1=O	ALDH1A1 inh inconclusive (no result: HPGD inh, PNC inhibitor, IMPase inh)
N#C/C(=C\c1cccc([N+](=O)[O-])c1)C(=O)Nc1cccnc1	ALDH1A1 inh 11µM (no result: HPGD inh, PNC inhibitor, IMPase inh)
O=C1C=CC(=O)N1c1cccc(-c2ccccc2)c1	ALDH1A1 inh 0.02µM (no result: IMPase Li cell, HPGD inh, PNC inhibitor, IMPase inh)
COc1ccc(C2C(C(=O)c3ccco3)=C(O)C(=O)N2CC2CCCO2)cc1 (configuration not stated)	none (no result: HPGD inh, PNC inhibitor, IMPase inh)
Cc1ccnc(NS(=O)(=O)c2ccc(N=[N+]=[N-])cc2)n1	none (no result: PNC inhibitor, IMPase inh)
C1CCC(C(C[C@@H]2CCCCN2)C2CCCCC2)CC1	ALDH1A1 inh inconclusive (no result: PNC inhibitor)
CCCCCN1C=CC=C/C1=C\C=C(C#N)C#N	ALDH1A1 inh 0.45µM (no result: IMPase Li cell, HPGD inh, PNC inhibitor, IMPase inh)
O=c1c2ccccc2nc(N/N=C/c2ccc(O)cc2)n1O	ALDH1A1 inh 10µM, HPGD inh 13µM, PNC inhibitor inconclusive
COc1ccc(/C=C2/N=C(SC3CCOC3=O)N(c3cccc(OC)c3)C2=O)cc1 (configuration not stated)	ALDH1A1 inh 3.5µM (no result: IMPase Li cell, HPGD inh)
CCOc1ccc(CC(=O)C2C(=O)CC(C)(C)CC2=O)cc1OCC	ALDH1A1 inh 7.9µM
Cc1cc(C)nc(Sc2ccc(C=O)cc2[N+](=O)[O-])n1	ALDH1A1 inh 7.08µM (no result: HPGD inh, PNC inhibitor, IMPase inh)
O=c1c(-c2ccccc2)nc2cnc(N3CCOCC3)nc2n1CCc1ccccc1	ALDH1A1 inh inconclusive (no result: HPGD inh, PNC inhibitor, IMPase inh)
COc1cc(C)c(NC(=O)C(=S)NCCc2ccccc2)cc1C	ALDH1A1 inh inconclusive (no result: HPGD inh, PNC inhibitor, IMPase inh)
O=S(=O)(N/N=C/c1ccc(N2CCOCC2)cc1)c1ccc(Br)cc1	ALDH1A1 inh inconclusive (no result: HPGD inh, PNC inhibitor, IMPase inh)
Cc1cc(C)nc(SCc2cc(=O)c(OC(=O)c3ccc(S(=O)(=O)N(C)C)cc3)co2)n1	PNC inhibitor inconclusive
Cc1ccc(/C=C/C(=O)Nc2cccc3ncccc23)o1	ALDH1A1 inh inconclusive, HPGD inh 32µM
Nc1ccccc1C(=O)C[C@@H](N)C(=O)O	none (no result: HPGD inh, PNC inhibitor, IMPase inh)
O=C(c1ccc2snnc2c1)N1CCOCC1	none
Cc1cc(C)cc(NC(=S)Nc2cccc3cnccc23)c1	ALDH1A1 inh 11.2µM (no result: HPGD inh, PNC inhibitor, IMPase inh)
CCCN1CC23C=CC(O2)C(C(=O)O)C3C1=O (configuration not stated)	none
CN(C)C(=O)OC1=C(c2ccccc2)Sc2ccccc2-n2cccc21	ALDH1A1 inh inconclusive (no result: HPGD inh, PNC inhibitor, IMPase inh)
Cc1ccc(C(=O)N2CCN(c3ccc(NC(=S)NC(=O)c4cccs4)cc3)CC2)cc1	ALDH1A1 inh 14µM (no result: HPGD inh, PNC inhibitor, IMPase inh)
O=C(C1=C(O)C(=O)N(CCOCCO)C1c1cccs1)c1cccs1 (configuration not stated)	IMPase Li cell 7.9µM, ALDH1A1 inh 2.2µM, IMPase inh inconclusive
CCc1ccc(NC(=S)Nc2cccc3cnccc23)cc1	ALDH1A1 inh 11.2µM (no result: HPGD inh, PNC inhibitor, IMPase inh)
Cc1cccnc1NCc1ccc(O)c2ncccc12	ALDH1A1 inh 20µM
CCOc1ccc(CC(=O)C2C(=O)CCCC2=O)cc1OCC	ALDH1A1 inh inconclusive
CC(C)=NNc1cc([N+](=O)[O-])cc2c1C(=O)N(C)S2=O (configuration not stated)	none (no result: HPGD inh, PNC inhibitor, IMPase inh)
CCOc1cccc(CNc2ccc(O)cc2)c1OCc1ccc(Cl)cc1Cl	ALDH1A1 inh 22µM
Cc1c(/C(O)=C2/C(=O)C(=O)N(Cc3cccnc3)C2c2cccs2)cnn1-c1ccccc1 (configuration not stated)	IMPase Li cell 7.08µM, ALDH1A1 inh 1.12µM, HPGD inh 20µM, IMPase inh inconclusive
O=C(O)CNC(=O)/C=C/c1ccc(Cl)cc1Cl	none (no result: HPGD inh, PNC inhibitor, IMPase inh)
Cc1ccc(/C=N/NC(=O)CSc2nnc(-c3ccc(Cl)cc3)n2-c2ccc(Cl)cc2)o1	ALDH1A1 inh 10µM (no result: IMPase inh)
OC[C@@H]1O[C@@H](N2CCN([C@@H]3O[C@@H](CO)[C@@H](O)[C@H](O)[C@H]3O)CC2)[C@@H](O)[C@H](O)[C@H]1O	none (no result: PNC inhibitor, IMPase inh)
CN(C)S(=O)(=O)Oc1cccc(C(=O)Nc2ccc([N+](=O)[O-])cc2)c1	ALDH1A1 inh 4.5µM (no result: HPGD inh, PNC inhibitor, IMPase inh)
NNc1nc2cccnc2n(CCNc2ncc(C(F)(F)F)cc2Cl)c1=O	ALDH1A1 inh 1.6µM (no result: HPGD inh, PNC inhibitor, IMPase inh)
CCN1C(=O)c2cccc3c(NS(=O)(=O)c4ccc(NC(C)=O)cc4)ccc1c23	ALDH1A1 inh inconclusive
CC(C)CC(NC(=O)c1ccccc1)C(=O)OCC(=O)Nc1ccc(S(N)(=O)=O)cc1 (configuration not stated)	none (no result: HPGD inh, PNC inhibitor, IMPase inh)
O=C(CSc1cc([N+](=O)[O-])cc(S(=O)(=O)Cc2ccccc2)c1)NC1CC1	ALDH1A1 inh 25µM, HPGD inh 22µM, PNC inhibitor inconclusive (no result: IMPase inh)
